Screening results (PubChem BioAssay)
Spn PMK inh: blocks S. pneumoniae phosphomevalonate kinase; inhibition, % at 10 µM; 65,000 tested, 0.49% active; AID 539; purified PMK, PK/LDH-coupled NADH absorbance 340 nm;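 active = top-ranked compounds by inhibition in the single 10 µM screen, taking a fixed number of the strongest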
Spn DPM-DC inh: S. pneumoniae DPM-DC inhibition; purified DPM-DC, PK/LDH coupled NADH fluorescence; calls only at 10 µM; 65,000 tested, 0.49% active; AID 556;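 active = the 320 compounds with the highest percent inhibition in the single-dose primary screen, excluding strongly autofluorescent ones, cut at about 32% in these data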;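 note: kinetic rate of NADH fluorescence loss reporting ADP formed by the decarboxylase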
Spn MK inh: S. pneumoniae mevalonate kinase inhibition | purified MK, PK/LDH-coupled NADH absorbance 340 nm | inhibition, % at 10 µM | 65,000 tested, 0.48% active;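 active = ranked among the strongest by inhibition in the single 10 µM screen, a fixed top-ranked set picked for dose follow-up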
Autofluor 339: intrinsic fluorescence of library compounds, ex339/em460 – biochemical, MLSMR library, data from DPM-DC assay, artefact control, profiling panel | 65,000 tested, 5.5% active | AID 709 | fluorescence fold increase at 10 µM | compound autofluorescence, ex339/em460 nm, NADH buffer; active compounds read high; 1 = no-compound wells, NADH background;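 active = at 10 µM, mean starting fluorescence two-fold or more over control wells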;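 note: signal is the first read of a kinetic run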
NADH enzymes: inhibition of NAD/NADH coupling enzymes, library profiling | 65,000 tested, 0.02% active | coupled PK/LDH NADH assays, four targets | IC50, µM (top dose mostly 10 µM);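 active = single-dose screening hits from any of four coupled enzyme assays that gave an IC50 when retested across doses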;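 note: the DPM-DC format reads NADH fluorescence rather than 340 nm absorbance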
A340 absorber: compound absorbs light at 340 nm; compound absorbance at 340 nm, fold over control; fold change at 10 µM; 65,000 tested, under 10 active; AID 708;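 active = at 10 µM dose, initial 340 nm absorbance at least 2 fold that of control wells; inactive = change under 2 fold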;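 note: initial absorbance extrapolated from kinetic A340 decline of NADH oxidation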
Of the large screens only hits and unclear results are named; the others gave an inactive call; [ ] = another dose, or the depositor's remark. Hits are enriched below; roughly 6.3% of the tested compounds scored in any of these assays.

COc1ccc2[nH]c(=O)c(CN(C)C(=O)c3ccncc3)cc2c1	Autofluor 339 2.02
O=C(O)c1c(-c2ccccc2)c2oc3ccccc3c2[nH]c1=O	Spn DPM-DC inh active, Autofluor 339 3.58
Cc1cc(C)cc(NC(=O)CN(C)S(=O)(=O)c2cnc[nH]2)c1	none
Nc1nc(-c2ccco2)c(-c2ccco2)s1	none
COc1ccc(C(=O)Cn2c(Br)nc3c2c(=O)n(C)c(=O)n3C)cc1	none
CC(C(=O)NCc1ccccc1)N(CCN1CCOCC1)C(=O)c1snc(C(N)=O)c1N (stereo not given)	Autofluor 339 2.35
CCC(=O)Nc1c(C#N)c2nc3ccccc3nc2n1-c1ccccc1C	Autofluor 339 3.1 (not shown: Spn DPM-DC inh)
O=C(Nc1ccc(F)cc1)N(CCCN1CCOCC1)Cc1cc2cc3c(cc2[nH]c1=O)OCCO3	Autofluor 339 3.17 (not shown: Spn DPM-DC inh)
CCCC(=O)Nc1nc2ccc(OCC)cc2s1	none
Cc1ccc(C)c(N2CCN(S(=O)(=O)c3ccc4c(c3)OCCO4)CC2)c1	none
COc1ccc(OC)c(NC2=NC3(CCCCC3)N=C(N)N2)c1	none
CCC(C)(C)NC(=O)C(c1ccccc1F)N(Cc1ccco1)C(=O)c1csnn1 (stereo not given)	Spn PMK inh 38
O=c1[nH]c(-c2ccccn2)nc2ccccc12	none
COc1ccc(C2C3=C(CC(C)(C)CC3=O)Nc3n[nH]c(C)c32)cc1 (stereo not given)	Autofluor 339 2.3 (not shown: Spn DPM-DC inh)
O=C(Nc1c(-c2ccccc2)nc2ccccn12)c1ccco1	none
Cn1c(=O)c2c(nc(SCC(=O)NCc3ccco3)n2C)n(C)c1=O	none
Cc1cc(CN2C(=O)c3ccccc3C2=O)on1	none
COc1cc(-c2cc(C(F)(F)F)n3ncc(C(=O)O)c3n2)cc(OC)c1OC	none
Cn1cccc1Cc1nnc(SCC(=O)Nc2cccc(F)c2)n1-c1ccc(F)cc1	none
CCC(=O)Nc1c(C(=O)Nc2cccc(OC)c2)oc2ccccc12	none
Clc1ccc(C2Nc3ccccc3-n3cccc32)cc1 (stereo not given)	Autofluor 339 2.4 (not shown: Spn DPM-DC inh)
Cc1ccc(Cl)cc1N1CCN(S(=O)(=O)c2cnc[nH]2)CC1	none
COc1cccc2cc3c(=O)n(-c4ccccc4)nc-3oc12	Spn DPM-DC inh active
COC(=O)c1ccccc1NC(=O)c1cc(-c2cccs2)on1	Autofluor 339 2
Cc1ccc2nc3c(cc(C(=O)NCC4CCCO4)n3C)c(=O)n2c1 (stereo not given)	Autofluor 339 3 (not shown: Spn DPM-DC inh)
Cc1nnc(SCCN2CCOCC2)n1C	Spn MK inh 52
CCCCn1c2nc3ccccc3nc2c2c(=O)n(C(C)CC)cnc21 (stereo not given)	Autofluor 339 2.1 (not shown: Spn DPM-DC inh)
COC(=O)C1C(=O)c2c(n[nH]c2C)CC1(C)C (stereo not given)	none
OCCNc1nc(N2CCN(Cc3ccccc3)CC2)nc2ccccc12	Autofluor 339 2
COCCn1cc(C(=O)N2CCCC(C)C2)c2c3ccccc3n(C)c2c1=O (stereo not given)	Autofluor 339 4.5 (not shown: Spn DPM-DC inh)
CCOC(=O)CSCc1nc(-c2ccc(Cl)cc2)oc1C	none
CCOC(=O)c1[nH]c2ccc(OC)cc2c1NC(=O)C(C)N1CCSCC1 (stereo not given)	Autofluor 339 3.8 (not shown: Spn DPM-DC inh)
COC(=O)C1=C(C)N(C)C(C)=C(C(=O)OC)C1c1ccc(C(=O)OC)cc1	none
CCC(C)NC(=O)CSC1=Nc2ccccc2C2=NC(CC(=O)NCc3ccccc3)C(=O)N12 (stereo not given)	Autofluor 339 2.1
CC1(C)CC(=O)C=C(NCC2CCCO2)C1 (stereo not given)	none
O=C(O)Cn1c(CC(=O)N2CCCC2)nc2ccccc21	none
O=C1Nc2ccc(S(=O)(=O)NCc3ccco3)c3cccc1c23	Autofluor 339 2.19 (not shown: Spn DPM-DC inh)
CCn1c(SCC(N)=O)nnc1-c1ccc(S(=O)(=O)N2CCN(C)CC2)cc1	none
CCCN1C(=O)c2ccccc2NC1c1ccc(OC)cc1OC (stereo not given)	Autofluor 339 5.1 (not shown: Spn DPM-DC inh)
CC(C)CCNC(=O)C(c1ccco1)N(Cc1ccccc1)C(=O)c1snc(C(N)=O)c1N (stereo not given)	none
CCOC(=O)c1cccc(NC(=O)CSc2nnc(COc3ccccc3C)o2)c1	none
Clc1ccccc1OCCN1CCCCC1	Spn MK inh 41
O=C(Nc1ccccc1)N1C(=O)C2(OCCO2)c2ccccc21	none
NC(=O)c1ccccc1NS(=O)(=O)Cc1ccc(Cl)cc1	Autofluor 339 3.9 (not shown: Spn DPM-DC inh)
CCc1cc(=O)oc2cc(OCC(=O)O)c(Cl)cc12	Autofluor 339 2.4
Cc1[nH]nc2c1-c1nc3ccccc3nc1C(C)(C)C2	Autofluor 339 3.9 (not shown: Spn DPM-DC inh)
COc1cccc(C(=O)NCC(c2cccnc2)N2CCN(c3ccccc3OC)CC2)c1 (stereo not given)	none
CCOc1cc2oc(=O)c3c(c2cc1Cl)CCC3	none
CCOC(=O)C1CCN(Cc2cn[nH]c2-c2ccccc2)CC1	Autofluor 339 3.83 (not shown: Spn DPM-DC inh)
CN(c1ccccc1C(=O)NCC1CCCO1)S(C)(=O)=O (stereo not given)	none
CCOC(=O)CSc1cc(=O)n(C)c2cc(Cl)ccc12	Spn DPM-DC inh active
N#Cc1nc(-c2cccs2)oc1N1CCN(Cc2ccccc2)CC1	Autofluor 339 3.8 (not shown: Spn DPM-DC inh)
CC1=CC2=NC(=O)CC(C)(C(=O)N(CC(=O)NC(C)(C)C)C3CCCC3)N2C=C1 (stereo not given)	Autofluor 339 3.8 (not shown: Spn DPM-DC inh)
c1ccc(Cn2c(-c3cccs3)nc3nc4ccccc4nc32)cc1	Autofluor 339 3.7 (not shown: Spn DPM-DC inh)
Cc1ccc(N2CC(C(=O)Nc3nnc(C)s3)CC2=O)cc1 (stereo not given)	none
CC(C)Oc1cc2oc(=O)c3c(c2cc1Cl)CCC3	Autofluor 339 2.3
N#Cc1nc(-c2ccccc2)oc1NCCN1CCCCC1	Autofluor 339 3.8 (not shown: Spn DPM-DC inh)
COC(=O)c1cc(NCc2cccs2)ccc1N1CCOCC1	none
CCn1c(=O)c2c(nc3n2CC(C)CN3CCc2ccccc2)n(C)c1=O (stereo not given)	none
N#CCSC1=Nc2ccccc2C2=NC(CCC(=O)N3CCN(c4ccccc4)CC3)C(=O)N12 (stereo not given)	none
O=S(=O)(NCCSc1ccccc1)c1ccc(F)cc1	none
CN(C(=O)c1cc2nc(-c3ccco3)cc(C(F)(F)F)n2n1)C1CCCCC1	Autofluor 339 2.2 (not shown: Spn DPM-DC inh)
COc1ccc2cc(C(=O)NC3CCCCC3)c(=O)oc2c1	Autofluor 339 3.5 (not shown: Spn DPM-DC inh)
O=C(COC(=O)CCc1c[nH]c(=O)[nH]1)Nc1ccccc1	Spn PMK inh 25
CCCCCn1c(SCCOCC)nc2c1c(=O)[nH]c(=O)n2C	none
COc1ccc(NS(=O)(=O)c2coc(C(N)=O)c2)cc1Cl	none
COCCN1Cc2cccc(C(=O)Nc3ccc(S(=O)(=O)N4CCCCCC4)cc3)c2C1=O	none
Cc1ccc(CNC(=O)c2cc3c(=O)n4cccc(C)c4nc3n(CC3CCCO3)c2=N)cc1 (stereo not given)	Autofluor 339 4 (not shown: Spn DPM-DC inh)
O=C(CNC(=O)c1cccs1)NCCN1CCN(c2ccccc2F)CC1	Spn PMK inh 25.0
